Measurements reported in the supplement of paper PMC11732987, “Enantioselective OTUD7B fragment discovery through chemoproteomics screening and high-throughput optimisation” (Communications Chemistry, 2025).

Experiments:
Assay in all cases: log2 ratio of Biotin-Ahx-Ub-VS probe labelling (fragment/DMSO); higher = less target engagement (more negative = stronger competition), active = hit call of the paper (q ≤ 0.05, log2 ratio ≤ -1)
Conditions in all cases: compound concentration: 200 uM; treatment time: 3 h
[1] = target: T1, USP42 (UniProt Q9H9J4)
T1 sequence (whole entry): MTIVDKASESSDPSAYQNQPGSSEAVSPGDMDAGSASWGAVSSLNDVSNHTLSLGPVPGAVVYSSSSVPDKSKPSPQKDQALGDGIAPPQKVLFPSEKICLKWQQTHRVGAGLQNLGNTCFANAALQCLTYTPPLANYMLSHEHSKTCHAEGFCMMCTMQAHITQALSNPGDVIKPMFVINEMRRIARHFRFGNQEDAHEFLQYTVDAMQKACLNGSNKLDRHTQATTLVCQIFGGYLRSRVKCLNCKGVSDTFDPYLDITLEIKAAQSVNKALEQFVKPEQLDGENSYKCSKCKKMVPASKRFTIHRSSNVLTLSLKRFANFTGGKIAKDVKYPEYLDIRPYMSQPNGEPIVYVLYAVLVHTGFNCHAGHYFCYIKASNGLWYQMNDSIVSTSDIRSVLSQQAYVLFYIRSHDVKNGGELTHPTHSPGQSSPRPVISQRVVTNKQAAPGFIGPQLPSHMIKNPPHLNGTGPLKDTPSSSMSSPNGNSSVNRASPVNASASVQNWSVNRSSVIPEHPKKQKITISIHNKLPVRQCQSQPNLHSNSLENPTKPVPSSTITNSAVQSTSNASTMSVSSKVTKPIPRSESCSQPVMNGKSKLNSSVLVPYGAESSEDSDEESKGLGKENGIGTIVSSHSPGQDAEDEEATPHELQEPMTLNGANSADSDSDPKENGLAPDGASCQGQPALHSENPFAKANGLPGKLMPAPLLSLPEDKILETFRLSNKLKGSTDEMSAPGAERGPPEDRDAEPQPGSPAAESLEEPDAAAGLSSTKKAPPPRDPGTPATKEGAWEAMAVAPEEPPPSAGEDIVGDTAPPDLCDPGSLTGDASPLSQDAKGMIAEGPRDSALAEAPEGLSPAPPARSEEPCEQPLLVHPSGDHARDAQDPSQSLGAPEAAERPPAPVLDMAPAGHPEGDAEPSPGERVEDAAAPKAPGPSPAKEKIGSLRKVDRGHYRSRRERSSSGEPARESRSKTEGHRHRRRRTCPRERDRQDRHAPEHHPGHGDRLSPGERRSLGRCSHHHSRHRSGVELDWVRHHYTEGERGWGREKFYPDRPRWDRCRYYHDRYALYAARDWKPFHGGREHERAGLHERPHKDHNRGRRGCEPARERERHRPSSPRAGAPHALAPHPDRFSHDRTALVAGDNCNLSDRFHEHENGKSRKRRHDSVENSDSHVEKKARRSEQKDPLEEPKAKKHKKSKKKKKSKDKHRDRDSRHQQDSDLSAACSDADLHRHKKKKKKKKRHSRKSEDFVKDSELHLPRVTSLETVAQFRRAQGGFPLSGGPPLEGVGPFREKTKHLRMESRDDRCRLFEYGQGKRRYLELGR
Procedure, shortened: (§1)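 HEK293T lysate (495 µg per sample, in Tris/CHAPS/IGEPAL buffer with protease inhibitors) was exposed in triplicate for 3 h to fragment at 200 µM or to vehicle, then to Biotin-Ahx-Ub-VS at 0.5 µM final for 1 h. Labelled DUBs were enriched on NeutrAvidin, digested with LysC and trypsin, and analysed by diaPASEF LC-MS/MS. Spectronaut label-free quantities were normalised to the global median, and values are average log2 ratios of fragment over vehicle from an unpaired t-test. Only proteins with ≥2 unique peptides were used.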

[2] = target: USP46 (UniProt P62068)
Procedure, shortened: as §1

[3] = target: T2, USP47 (UniProt Q96K76)
T2 sequence (whole entry): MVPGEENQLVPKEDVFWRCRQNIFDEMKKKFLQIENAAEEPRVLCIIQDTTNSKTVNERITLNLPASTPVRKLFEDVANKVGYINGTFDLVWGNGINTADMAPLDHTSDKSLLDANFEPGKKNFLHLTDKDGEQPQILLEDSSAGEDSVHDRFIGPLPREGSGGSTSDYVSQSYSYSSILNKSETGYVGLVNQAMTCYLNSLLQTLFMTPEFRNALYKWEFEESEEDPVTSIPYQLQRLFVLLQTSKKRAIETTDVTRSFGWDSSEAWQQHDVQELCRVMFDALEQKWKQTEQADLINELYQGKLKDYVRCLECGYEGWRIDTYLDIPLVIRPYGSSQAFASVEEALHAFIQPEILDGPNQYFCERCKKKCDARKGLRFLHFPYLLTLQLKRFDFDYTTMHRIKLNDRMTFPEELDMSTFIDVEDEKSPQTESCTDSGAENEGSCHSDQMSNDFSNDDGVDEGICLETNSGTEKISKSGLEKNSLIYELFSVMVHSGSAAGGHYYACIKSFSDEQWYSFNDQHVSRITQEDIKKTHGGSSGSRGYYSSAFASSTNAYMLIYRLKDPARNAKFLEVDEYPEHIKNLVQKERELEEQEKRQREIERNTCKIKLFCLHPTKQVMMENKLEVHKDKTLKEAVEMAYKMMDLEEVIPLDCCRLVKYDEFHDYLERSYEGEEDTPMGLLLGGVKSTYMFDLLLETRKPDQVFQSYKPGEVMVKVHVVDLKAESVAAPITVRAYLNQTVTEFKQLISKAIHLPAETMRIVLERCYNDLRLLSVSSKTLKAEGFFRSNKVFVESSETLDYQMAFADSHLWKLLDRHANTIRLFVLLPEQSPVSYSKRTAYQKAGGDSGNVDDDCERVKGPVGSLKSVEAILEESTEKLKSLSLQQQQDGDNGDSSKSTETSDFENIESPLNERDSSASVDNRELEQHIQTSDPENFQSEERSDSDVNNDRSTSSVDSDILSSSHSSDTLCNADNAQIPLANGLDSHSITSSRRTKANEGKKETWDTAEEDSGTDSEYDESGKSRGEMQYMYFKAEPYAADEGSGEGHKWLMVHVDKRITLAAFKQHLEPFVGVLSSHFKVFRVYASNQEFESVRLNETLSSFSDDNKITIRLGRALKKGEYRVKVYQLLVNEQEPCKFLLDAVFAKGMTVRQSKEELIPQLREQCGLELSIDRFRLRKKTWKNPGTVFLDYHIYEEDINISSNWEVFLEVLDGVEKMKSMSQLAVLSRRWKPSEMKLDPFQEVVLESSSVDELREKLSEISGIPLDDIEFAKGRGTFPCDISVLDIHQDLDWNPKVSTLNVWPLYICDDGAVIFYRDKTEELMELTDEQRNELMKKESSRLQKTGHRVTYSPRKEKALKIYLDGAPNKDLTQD
Procedure, shortened: as §1

[4] = target: T3, USP48 (UniProt Q86UV5)
T3 sequence (whole entry): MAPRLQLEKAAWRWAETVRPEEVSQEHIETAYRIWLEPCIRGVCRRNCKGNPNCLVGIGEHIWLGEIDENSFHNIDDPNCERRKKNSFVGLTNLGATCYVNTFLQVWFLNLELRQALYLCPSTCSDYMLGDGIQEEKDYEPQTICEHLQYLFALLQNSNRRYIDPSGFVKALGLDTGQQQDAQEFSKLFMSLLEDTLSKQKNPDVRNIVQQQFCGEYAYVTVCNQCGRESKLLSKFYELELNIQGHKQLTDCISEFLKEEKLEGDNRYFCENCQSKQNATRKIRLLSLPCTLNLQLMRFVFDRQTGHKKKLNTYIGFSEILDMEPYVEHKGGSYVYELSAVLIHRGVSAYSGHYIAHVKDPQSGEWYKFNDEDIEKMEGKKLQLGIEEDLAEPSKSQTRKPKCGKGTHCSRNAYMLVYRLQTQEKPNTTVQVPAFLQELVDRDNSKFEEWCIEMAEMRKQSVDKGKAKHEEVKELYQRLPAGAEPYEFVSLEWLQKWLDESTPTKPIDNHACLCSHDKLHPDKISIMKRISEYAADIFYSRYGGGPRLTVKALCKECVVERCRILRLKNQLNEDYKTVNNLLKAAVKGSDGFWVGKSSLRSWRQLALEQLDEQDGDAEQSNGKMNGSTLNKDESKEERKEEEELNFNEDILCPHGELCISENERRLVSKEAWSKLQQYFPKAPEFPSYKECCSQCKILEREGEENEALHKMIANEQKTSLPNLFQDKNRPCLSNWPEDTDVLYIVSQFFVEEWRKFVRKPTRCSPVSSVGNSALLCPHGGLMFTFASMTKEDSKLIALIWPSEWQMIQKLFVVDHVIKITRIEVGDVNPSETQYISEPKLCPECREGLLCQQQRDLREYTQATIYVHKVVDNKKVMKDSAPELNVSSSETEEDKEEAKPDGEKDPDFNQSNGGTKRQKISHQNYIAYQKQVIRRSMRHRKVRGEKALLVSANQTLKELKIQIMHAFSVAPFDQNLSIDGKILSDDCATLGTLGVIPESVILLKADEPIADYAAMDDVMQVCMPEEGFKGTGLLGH
Procedure, shortened: as §1

[5] = target: T4, USP5 (UniProt P45974)
T4 sequence (whole entry): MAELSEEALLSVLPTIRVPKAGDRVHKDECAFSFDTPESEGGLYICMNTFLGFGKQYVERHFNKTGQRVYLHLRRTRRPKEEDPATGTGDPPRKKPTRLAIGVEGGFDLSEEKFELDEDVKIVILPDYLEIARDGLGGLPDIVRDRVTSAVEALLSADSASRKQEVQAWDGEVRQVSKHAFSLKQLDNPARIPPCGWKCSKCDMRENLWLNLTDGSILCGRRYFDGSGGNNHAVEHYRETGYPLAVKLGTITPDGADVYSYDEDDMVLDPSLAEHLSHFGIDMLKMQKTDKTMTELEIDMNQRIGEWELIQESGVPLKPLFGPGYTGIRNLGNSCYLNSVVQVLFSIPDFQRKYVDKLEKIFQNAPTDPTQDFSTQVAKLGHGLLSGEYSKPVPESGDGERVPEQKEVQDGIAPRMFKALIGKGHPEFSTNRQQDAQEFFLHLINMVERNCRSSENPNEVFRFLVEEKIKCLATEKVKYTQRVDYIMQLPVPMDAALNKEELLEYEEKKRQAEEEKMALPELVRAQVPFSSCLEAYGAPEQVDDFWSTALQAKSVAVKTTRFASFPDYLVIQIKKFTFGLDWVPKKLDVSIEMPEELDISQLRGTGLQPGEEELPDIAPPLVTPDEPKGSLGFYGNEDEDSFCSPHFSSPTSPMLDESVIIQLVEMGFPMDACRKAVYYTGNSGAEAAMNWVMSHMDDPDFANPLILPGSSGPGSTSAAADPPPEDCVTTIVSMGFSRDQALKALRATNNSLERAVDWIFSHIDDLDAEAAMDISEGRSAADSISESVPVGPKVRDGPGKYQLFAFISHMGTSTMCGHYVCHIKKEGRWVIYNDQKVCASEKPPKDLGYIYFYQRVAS
Procedure, shortened: as §1

[6] = target: USP54 (UniProt Q70EL1)
Procedure, shortened: as §1

[7] = target: USP7 (UniProt Q93009)
Procedure, shortened: as §1

[8] = target: T5, USP8 (UniProt P40818)
T5 sequence (whole entry): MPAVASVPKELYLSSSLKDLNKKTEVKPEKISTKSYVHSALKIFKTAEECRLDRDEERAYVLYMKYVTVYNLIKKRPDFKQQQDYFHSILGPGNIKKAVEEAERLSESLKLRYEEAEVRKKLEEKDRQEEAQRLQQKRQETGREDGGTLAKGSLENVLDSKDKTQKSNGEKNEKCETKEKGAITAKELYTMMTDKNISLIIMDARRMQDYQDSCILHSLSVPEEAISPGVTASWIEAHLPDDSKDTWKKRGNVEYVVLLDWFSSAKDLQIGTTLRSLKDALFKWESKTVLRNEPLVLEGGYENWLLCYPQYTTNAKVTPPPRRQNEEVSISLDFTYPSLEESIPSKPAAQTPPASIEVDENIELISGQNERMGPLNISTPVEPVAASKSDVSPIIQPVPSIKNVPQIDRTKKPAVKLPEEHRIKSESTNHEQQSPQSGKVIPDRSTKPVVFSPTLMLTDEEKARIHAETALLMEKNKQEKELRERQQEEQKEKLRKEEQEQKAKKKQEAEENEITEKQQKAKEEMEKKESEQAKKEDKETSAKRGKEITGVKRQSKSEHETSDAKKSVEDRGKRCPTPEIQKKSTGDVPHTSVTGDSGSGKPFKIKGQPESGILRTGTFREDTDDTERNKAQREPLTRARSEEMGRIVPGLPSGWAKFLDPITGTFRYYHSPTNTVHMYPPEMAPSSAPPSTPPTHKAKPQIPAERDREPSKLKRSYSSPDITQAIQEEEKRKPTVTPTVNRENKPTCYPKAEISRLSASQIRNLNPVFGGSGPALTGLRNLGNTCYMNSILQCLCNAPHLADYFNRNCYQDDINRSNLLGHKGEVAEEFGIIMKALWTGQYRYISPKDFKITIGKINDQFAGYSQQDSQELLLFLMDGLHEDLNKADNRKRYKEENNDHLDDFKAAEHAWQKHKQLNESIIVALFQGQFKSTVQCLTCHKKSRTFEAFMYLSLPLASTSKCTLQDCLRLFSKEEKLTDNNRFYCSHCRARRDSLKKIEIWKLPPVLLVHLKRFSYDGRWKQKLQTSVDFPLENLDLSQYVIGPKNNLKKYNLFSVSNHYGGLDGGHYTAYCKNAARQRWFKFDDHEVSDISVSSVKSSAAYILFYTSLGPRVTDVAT
Procedure, shortened: as §1

[9] = target: USP9X (UniProt Q93008)
Procedure, shortened: as §1

[10] = target: UniProt O00487
Procedure, shortened: as §1

Measured: log2 ratio of Biotin-Ahx-Ub-VS probe labelling

Chain of USP7 (Q93009 whole entry, looked up): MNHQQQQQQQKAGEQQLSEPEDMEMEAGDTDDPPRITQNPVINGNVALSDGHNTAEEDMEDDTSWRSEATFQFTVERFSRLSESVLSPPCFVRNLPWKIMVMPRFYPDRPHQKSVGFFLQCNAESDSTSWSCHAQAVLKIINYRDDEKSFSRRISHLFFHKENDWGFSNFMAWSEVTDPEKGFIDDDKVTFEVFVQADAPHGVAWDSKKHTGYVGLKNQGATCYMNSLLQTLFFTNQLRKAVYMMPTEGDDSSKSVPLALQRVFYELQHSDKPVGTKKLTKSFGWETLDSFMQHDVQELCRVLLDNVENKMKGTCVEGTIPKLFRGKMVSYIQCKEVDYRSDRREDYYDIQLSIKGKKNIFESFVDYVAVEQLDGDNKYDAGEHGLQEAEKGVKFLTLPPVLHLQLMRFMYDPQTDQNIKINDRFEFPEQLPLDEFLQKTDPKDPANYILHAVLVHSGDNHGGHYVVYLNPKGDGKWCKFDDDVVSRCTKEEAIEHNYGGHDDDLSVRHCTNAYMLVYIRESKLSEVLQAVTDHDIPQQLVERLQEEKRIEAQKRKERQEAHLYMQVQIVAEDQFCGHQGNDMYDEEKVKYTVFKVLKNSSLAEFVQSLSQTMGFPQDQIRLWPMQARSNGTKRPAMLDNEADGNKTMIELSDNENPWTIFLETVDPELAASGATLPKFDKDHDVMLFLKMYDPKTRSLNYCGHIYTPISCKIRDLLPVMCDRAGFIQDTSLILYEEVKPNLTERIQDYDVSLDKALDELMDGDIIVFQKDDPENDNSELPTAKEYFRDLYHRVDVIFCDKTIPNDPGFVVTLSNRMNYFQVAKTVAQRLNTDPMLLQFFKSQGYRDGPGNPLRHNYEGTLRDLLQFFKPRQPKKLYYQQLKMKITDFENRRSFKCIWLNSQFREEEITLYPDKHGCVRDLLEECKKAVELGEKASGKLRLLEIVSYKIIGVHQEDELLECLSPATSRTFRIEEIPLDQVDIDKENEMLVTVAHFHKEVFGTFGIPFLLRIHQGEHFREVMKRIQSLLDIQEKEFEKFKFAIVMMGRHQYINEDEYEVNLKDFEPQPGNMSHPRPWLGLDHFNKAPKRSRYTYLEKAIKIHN
Chain of USP9X (Q93008 whole entry): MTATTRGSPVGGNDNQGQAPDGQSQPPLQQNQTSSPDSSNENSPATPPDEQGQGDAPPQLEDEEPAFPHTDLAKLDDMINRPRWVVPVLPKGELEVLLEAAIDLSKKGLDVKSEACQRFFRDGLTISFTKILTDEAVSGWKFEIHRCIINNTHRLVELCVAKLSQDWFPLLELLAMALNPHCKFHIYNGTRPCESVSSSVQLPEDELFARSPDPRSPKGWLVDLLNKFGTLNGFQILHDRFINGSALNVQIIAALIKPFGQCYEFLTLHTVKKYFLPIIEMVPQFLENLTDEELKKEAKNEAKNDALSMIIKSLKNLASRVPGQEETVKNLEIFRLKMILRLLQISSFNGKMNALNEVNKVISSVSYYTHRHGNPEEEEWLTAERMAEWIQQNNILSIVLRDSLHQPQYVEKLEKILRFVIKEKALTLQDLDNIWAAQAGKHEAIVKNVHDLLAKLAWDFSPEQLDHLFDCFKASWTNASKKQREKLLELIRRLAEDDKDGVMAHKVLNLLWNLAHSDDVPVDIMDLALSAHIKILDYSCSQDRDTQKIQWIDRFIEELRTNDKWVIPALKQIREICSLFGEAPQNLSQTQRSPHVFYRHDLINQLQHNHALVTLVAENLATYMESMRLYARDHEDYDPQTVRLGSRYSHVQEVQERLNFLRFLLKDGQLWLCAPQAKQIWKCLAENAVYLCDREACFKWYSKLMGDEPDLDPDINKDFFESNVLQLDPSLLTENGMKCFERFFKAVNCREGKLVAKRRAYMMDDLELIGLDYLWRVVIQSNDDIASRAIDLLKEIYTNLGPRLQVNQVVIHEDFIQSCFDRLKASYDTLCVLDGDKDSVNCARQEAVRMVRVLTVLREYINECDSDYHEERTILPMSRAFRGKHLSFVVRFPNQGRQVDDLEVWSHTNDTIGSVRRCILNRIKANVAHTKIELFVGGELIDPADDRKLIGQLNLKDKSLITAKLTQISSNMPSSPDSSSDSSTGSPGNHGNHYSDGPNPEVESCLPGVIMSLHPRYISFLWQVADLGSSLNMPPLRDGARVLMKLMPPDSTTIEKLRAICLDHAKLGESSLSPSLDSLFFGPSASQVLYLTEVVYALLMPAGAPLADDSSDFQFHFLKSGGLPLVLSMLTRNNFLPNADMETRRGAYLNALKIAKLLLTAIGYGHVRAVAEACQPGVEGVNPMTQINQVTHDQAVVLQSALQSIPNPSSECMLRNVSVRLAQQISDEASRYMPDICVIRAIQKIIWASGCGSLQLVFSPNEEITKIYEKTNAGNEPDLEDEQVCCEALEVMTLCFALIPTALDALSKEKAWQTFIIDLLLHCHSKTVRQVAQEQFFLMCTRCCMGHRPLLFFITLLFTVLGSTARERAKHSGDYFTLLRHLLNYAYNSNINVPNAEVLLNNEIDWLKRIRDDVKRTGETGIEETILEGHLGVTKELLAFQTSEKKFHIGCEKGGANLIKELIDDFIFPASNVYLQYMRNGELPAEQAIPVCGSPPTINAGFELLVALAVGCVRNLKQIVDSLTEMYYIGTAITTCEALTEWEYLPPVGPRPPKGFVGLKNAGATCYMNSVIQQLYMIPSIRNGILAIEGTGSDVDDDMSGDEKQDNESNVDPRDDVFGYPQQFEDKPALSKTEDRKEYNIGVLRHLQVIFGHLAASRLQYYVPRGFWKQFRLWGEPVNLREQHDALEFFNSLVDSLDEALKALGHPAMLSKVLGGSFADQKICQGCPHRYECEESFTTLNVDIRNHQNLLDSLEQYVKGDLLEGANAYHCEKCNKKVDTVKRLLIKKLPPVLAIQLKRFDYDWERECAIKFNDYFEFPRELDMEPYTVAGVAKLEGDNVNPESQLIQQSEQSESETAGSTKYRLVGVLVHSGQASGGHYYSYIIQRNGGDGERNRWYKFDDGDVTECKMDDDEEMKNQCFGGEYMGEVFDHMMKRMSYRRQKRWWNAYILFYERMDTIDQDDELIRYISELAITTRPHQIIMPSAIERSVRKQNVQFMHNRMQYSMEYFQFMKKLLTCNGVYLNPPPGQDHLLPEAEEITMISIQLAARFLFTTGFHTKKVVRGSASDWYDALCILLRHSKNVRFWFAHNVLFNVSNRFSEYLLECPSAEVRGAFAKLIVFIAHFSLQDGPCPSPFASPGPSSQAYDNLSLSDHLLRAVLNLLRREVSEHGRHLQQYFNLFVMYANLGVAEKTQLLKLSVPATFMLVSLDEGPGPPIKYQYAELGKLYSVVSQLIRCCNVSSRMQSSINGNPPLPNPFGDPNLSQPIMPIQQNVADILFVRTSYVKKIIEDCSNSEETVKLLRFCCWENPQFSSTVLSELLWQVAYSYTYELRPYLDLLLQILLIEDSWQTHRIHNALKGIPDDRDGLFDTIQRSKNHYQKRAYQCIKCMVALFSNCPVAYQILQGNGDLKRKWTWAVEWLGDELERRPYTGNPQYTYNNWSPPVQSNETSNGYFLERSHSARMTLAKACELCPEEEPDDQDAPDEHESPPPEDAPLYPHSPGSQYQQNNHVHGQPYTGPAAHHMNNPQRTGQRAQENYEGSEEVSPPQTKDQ
Chain of UniProt O00487 (O00487 whole entry): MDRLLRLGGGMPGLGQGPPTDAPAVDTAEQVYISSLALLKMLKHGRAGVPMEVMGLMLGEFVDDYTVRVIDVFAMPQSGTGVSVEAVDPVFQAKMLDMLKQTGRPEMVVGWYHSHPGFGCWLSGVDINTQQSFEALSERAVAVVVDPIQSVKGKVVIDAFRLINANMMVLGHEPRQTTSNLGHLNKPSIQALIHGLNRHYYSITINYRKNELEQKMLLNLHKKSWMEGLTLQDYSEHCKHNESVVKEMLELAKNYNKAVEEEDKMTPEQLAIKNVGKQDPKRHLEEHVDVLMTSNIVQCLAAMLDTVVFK
Chain of USP46 (P62068 whole entry): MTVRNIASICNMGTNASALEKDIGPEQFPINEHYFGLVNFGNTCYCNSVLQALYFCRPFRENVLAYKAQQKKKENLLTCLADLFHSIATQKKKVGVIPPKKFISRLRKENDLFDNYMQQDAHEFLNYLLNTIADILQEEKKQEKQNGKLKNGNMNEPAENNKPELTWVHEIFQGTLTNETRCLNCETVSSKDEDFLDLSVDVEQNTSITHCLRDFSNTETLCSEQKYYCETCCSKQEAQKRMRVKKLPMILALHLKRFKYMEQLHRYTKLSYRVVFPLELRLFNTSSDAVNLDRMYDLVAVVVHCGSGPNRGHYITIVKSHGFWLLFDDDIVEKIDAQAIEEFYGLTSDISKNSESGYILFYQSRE

Cl.O=C(CCl)N1CCn2cncc2C1
inactive: [1] 0.404 | [2] -0.137 | [3] 0.174 | [4] -0.0876 | [5] -0.362 | [6] 0.158 | [7] -0.527 | [8] -0.217 | [9] -0.0687 | [10] -0.0669

O=C(CCl)Nc1cccc(C(=O)N2CCSCC2)c1
inactive: [1] 0.397 | [2] -0.00544 | [3] 0.175 | [4] -0.0892 | [5] -0.171 | [6] -0.177 | [7] -0.299 | [8] -0.00928 | [9] -0.091 | [10] 0.0356

Cc1noc(N2CCN(C(=O)CCl)CC2)n1.Cl
inactive: [1] 0.0551 | [2] -0.0466 | [3] -0.329 | [4] 0.0849 | [5] 0.492 | [6] 0.167 | [7] -0.27 | [8] -0.307 | [9] -0.318 | [10] 0.0199
